# Experiments:
# Assay in all cases: DAPPL (digital affinity profiling via proximity ligation, sequencing); 10 mM Tris-HCl pH 7.5, 50 mM NaCl, 1 mM DTT, 4% glycerol, room temperature, 30 min; GST-TFs on glutathione beads, 16-mer random dsDNA library, 0.1% formaldehyde crosslink after washing; high values mean tight binding
# FEV = biological target: T1, FEV (Homo sapiens, UniProt Q99581 1-238); settings: protein: recombinant; tags: N-terminal GST; dsDNA, one strand shown
# T1 sequence: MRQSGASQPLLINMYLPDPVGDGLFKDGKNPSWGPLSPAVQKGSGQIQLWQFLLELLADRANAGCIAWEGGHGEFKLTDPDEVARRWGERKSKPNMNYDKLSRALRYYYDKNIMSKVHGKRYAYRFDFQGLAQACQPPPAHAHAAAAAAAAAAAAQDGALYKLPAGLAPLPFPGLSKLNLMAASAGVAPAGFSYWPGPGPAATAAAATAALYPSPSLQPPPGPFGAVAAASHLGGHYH
# In short: (§1)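 Pools of DNA-barcoded human transcription factors, expressed in yeast as GST fusions on glutathione beads and combined with a tag-only sample, were incubated with 200 nmole of a 16-mer random double-stranded DNA library. Incubation took 30 min at room temperature in Tris/NaCl/DTT/glycerol buffer and was followed by washing, 0.1% formaldehyde crosslinking, proximity ligation (BsaI/T4 ligase, 1 h, 37 °C), PCR amplification and sequencing on an Illumina NextSeq500. Binding signal is the ratio of a hexamer's read frequency for a factor to its frequency for the tag-only sample.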
# ETV5 = ETV5 (Homo sapiens, UniProt P41161 1-510); settings: protein: recombinant; tags: N-terminal GST; dsDNA, one strand shown
# In short: as §1
# HSF1 = HSF1 (Homo sapiens, UniProt Q00613 1-529); settings: protein: recombinant; tags: N-terminal GST; chain copies: 3; dsDNA, one strand shown
# In short: as §1
# SPIC = biological target: T2, SPIC (Homo sapiens, UniProt Q8N5J4 1-248); settings: protein: recombinant; tags: N-terminal GST; dsDNA, one strand shown
# T2 sequence: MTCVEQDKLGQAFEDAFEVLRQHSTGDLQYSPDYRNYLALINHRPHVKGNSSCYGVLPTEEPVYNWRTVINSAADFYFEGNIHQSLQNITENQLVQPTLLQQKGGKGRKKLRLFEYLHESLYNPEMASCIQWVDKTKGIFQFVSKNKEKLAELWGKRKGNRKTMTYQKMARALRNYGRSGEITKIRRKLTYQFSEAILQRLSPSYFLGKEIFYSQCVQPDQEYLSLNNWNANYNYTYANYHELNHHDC
# In short: as §1
# ELF4 = ELF4 (Homo sapiens, UniProt Q99607 1-663); settings: protein: recombinant; tags: N-terminal GST; dsDNA, one strand shown
# In short: as §1
# ELK4 = biological target: T3, ELK4 (Homo sapiens, UniProt P28324-2 1-405); settings: protein: recombinant; tags: N-terminal GST; dsDNA, one strand shown
# T3 sequence: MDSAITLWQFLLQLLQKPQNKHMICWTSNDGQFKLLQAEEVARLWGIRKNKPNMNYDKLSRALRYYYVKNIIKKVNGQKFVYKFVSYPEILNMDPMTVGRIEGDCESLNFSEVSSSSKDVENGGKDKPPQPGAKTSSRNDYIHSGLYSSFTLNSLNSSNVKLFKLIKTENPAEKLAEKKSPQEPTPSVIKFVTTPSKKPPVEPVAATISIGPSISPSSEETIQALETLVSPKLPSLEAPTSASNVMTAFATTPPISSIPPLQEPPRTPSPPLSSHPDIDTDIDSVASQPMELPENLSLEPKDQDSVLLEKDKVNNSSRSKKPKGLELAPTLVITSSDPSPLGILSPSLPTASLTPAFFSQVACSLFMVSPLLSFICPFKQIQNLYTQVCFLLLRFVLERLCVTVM
# In short: as §1
# ETV2 = biological target: T4, ETV2 (Homo sapiens, UniProt O00321 1-342); settings: protein: recombinant; tags: N-terminal GST; dsDNA, one strand shown
# T4 sequence: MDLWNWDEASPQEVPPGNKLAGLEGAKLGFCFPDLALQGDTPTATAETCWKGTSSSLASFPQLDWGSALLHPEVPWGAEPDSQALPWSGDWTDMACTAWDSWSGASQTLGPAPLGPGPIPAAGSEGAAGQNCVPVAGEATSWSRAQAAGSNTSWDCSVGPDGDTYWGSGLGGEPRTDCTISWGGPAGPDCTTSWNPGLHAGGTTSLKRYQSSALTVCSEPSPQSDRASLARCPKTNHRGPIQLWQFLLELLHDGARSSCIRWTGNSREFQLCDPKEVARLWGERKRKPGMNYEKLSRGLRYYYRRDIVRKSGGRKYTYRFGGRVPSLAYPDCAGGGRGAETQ
# In short: as §1
# ELF3 = biological target: T5, ELF3 (Homo sapiens, UniProt P78545 1-371); settings: protein: recombinant; tags: N-terminal GST; dsDNA, one strand shown
# T5 sequence: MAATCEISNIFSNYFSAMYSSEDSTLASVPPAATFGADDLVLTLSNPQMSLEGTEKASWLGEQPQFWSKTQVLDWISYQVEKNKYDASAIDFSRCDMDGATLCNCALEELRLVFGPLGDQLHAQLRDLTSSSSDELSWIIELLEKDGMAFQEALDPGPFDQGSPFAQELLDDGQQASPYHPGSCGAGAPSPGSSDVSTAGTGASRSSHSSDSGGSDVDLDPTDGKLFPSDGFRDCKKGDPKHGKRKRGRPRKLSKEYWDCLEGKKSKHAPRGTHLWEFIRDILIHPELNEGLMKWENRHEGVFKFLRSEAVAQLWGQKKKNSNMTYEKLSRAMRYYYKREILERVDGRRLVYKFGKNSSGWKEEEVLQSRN
# In short: as §1
# CRX = CRX (Homo sapiens, UniProt O43186 1-299); settings: protein: recombinant; tags: N-terminal GST; dsDNA, one strand shown
# In short: as §1
# ETV1 = ETV1 (Homo sapiens, UniProt P50549 1-477); settings: protein: recombinant; tags: N-terminal GST; dsDNA, one strand shown
# In short: as §1
# ERF = biological target: T6, ERF (Homo sapiens, UniProt P50548 1-548); settings: protein: recombinant; tags: N-terminal GST; dsDNA, one strand shown
# T6 sequence: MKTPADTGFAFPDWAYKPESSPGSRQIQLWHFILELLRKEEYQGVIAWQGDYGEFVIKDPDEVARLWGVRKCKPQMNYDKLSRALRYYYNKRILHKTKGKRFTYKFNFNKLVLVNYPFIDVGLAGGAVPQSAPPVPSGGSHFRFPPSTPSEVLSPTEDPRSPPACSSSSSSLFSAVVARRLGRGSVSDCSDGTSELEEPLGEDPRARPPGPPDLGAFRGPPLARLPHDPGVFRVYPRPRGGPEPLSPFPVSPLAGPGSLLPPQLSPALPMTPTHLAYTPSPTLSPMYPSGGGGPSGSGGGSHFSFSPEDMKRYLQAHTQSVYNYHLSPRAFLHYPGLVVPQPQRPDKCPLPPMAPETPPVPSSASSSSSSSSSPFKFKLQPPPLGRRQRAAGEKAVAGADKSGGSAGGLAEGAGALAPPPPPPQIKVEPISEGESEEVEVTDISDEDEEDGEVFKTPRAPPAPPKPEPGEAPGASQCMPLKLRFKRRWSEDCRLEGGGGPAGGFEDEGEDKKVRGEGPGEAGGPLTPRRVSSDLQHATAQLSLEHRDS
# In short: as §1
# ETV3L = biological target: T7, ETV3L (Homo sapiens, UniProt Q6ZN32 1-361); settings: protein: recombinant; tags: N-terminal GST; dsDNA, one strand shown
# T7 sequence: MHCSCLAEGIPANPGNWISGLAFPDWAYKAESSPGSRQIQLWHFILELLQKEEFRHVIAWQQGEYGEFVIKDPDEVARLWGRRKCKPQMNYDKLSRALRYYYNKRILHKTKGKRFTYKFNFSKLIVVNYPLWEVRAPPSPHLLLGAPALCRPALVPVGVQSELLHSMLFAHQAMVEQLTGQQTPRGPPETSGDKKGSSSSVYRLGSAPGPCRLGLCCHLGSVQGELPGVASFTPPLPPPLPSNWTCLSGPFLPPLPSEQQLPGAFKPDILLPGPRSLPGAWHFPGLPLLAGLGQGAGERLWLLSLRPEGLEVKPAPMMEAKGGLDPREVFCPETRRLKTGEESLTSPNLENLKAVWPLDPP
# In short: as §1
# ETS2 = biological target: T8, ETS2 (Homo sapiens, UniProt P15036 1-469); settings: protein: recombinant; tags: N-terminal GST; dsDNA, one strand shown
# T8 sequence: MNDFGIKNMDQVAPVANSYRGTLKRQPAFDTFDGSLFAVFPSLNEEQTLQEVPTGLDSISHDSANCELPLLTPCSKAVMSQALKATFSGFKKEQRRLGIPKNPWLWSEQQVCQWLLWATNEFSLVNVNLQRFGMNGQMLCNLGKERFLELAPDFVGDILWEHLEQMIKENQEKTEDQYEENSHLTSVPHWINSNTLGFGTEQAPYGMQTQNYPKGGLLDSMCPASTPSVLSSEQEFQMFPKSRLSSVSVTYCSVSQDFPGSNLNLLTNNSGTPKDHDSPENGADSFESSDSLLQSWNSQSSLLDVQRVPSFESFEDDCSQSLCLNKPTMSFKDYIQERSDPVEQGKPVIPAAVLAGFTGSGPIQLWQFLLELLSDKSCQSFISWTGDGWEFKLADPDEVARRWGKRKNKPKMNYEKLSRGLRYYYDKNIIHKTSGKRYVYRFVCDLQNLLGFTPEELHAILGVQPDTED
# In short: as §1
# SPDEF = biological target: T9, SPDEF (Homo sapiens, UniProt O95238 1-335); settings: protein: recombinant; tags: N-terminal GST; dsDNA, one strand shown
# T9 sequence: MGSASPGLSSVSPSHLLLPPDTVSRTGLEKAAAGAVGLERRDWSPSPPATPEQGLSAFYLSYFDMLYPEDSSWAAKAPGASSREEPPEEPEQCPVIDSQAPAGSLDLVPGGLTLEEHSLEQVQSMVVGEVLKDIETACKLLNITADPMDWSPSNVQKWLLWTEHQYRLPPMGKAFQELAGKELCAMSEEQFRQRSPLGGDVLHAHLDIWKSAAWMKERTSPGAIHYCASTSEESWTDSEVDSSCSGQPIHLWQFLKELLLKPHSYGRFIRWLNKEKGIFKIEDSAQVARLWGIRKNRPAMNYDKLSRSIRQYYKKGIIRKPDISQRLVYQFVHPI
# In short: as §1
# ETV7 = biological target: T10, ETV7 (Homo sapiens, UniProt Q9Y603 1-341); settings: protein: recombinant; tags: N-terminal GST; dsDNA, one strand shown
# T10 sequence: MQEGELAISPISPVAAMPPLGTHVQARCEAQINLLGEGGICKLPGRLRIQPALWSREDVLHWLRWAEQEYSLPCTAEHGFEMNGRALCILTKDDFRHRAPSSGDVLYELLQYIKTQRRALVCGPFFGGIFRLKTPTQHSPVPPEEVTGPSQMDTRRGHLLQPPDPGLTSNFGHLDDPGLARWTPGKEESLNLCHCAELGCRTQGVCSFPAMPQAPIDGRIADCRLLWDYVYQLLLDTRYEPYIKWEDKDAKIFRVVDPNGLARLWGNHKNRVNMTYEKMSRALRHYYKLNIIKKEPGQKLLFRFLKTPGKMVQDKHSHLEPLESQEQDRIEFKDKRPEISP
# In short: as §1
# ELF5 = biological target: T11, ELF5 (Homo sapiens, UniProt Q9UKW6-2 1-255); settings: protein: recombinant; tags: N-terminal GST; dsDNA, one strand shown
# T11 sequence: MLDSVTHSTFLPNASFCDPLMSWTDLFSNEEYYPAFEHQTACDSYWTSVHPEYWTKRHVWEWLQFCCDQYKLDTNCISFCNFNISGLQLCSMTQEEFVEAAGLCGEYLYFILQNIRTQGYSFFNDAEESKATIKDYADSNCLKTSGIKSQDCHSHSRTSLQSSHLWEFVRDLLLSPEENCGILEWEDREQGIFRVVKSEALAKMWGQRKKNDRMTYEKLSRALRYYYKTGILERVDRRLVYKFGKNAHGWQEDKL
# In short: as §1
# ETV3 = biological target: T12, ETV3 (Homo sapiens, UniProt P41162-2 1-143); settings: protein: recombinant; tags: N-terminal GST; dsDNA, one strand shown
# T12 sequence: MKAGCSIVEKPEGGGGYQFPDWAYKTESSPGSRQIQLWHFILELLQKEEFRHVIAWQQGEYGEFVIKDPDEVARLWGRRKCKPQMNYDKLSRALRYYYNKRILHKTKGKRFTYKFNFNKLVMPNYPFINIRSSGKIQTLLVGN
# In short: as §1
# ETV6 = ETV6 (Homo sapiens, UniProt P41212 1-452); settings: protein: recombinant; tags: N-terminal GST; dsDNA, one strand shown
# In short: as §1
# HSF1, sequence (Q00613 whole entry): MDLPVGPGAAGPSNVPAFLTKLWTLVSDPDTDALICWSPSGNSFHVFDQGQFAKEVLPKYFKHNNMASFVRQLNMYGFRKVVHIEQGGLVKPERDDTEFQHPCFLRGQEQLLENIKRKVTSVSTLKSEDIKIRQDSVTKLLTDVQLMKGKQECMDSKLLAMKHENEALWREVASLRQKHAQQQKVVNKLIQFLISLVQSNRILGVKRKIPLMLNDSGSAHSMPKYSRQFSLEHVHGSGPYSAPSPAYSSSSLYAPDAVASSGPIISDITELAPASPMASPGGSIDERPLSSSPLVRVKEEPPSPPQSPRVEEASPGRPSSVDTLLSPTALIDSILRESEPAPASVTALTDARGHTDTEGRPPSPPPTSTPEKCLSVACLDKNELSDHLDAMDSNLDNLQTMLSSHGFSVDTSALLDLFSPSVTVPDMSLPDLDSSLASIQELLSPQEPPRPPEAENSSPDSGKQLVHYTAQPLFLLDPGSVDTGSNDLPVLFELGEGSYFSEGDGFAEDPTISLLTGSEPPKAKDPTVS
# ETV6, sequence (P41212 whole entry): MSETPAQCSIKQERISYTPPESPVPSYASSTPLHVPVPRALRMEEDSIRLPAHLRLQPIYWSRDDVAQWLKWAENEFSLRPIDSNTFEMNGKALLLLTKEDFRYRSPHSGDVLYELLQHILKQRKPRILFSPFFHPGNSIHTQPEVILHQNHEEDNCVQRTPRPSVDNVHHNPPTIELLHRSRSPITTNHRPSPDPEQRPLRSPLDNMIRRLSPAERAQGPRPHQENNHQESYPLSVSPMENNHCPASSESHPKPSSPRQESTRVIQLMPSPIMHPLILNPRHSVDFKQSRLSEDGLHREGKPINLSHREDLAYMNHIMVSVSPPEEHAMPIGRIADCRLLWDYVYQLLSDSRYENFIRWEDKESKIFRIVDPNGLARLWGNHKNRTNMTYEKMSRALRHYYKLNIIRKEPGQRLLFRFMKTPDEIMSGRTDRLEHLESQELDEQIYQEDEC
# ELF4, sequence (Q99607 whole entry): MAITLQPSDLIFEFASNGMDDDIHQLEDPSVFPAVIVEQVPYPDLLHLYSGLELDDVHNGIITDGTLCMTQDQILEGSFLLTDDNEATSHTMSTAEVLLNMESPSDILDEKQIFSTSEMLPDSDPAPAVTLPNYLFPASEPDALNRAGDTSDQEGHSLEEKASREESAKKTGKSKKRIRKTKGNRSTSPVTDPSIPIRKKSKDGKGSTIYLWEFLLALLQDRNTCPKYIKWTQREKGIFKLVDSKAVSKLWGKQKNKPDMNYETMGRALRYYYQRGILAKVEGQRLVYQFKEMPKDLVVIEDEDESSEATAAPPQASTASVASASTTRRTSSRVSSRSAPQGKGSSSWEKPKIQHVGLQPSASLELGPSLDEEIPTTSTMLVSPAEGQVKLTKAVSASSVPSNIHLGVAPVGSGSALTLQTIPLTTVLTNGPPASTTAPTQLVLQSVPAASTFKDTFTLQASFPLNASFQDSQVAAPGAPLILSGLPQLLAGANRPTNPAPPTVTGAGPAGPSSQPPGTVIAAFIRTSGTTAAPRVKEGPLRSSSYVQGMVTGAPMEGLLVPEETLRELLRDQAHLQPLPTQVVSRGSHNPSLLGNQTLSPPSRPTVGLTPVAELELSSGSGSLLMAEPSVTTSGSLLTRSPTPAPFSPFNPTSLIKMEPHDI
# CRX, sequence (O43186 whole entry): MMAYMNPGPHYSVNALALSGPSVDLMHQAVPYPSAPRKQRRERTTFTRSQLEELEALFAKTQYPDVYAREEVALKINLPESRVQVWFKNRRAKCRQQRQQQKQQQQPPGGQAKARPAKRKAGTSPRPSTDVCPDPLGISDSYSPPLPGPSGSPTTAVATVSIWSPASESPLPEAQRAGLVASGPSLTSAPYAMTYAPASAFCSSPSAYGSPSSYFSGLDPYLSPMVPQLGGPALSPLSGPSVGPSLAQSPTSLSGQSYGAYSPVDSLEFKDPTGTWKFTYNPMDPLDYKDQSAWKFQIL
# ETV1, sequence (P50549 whole entry): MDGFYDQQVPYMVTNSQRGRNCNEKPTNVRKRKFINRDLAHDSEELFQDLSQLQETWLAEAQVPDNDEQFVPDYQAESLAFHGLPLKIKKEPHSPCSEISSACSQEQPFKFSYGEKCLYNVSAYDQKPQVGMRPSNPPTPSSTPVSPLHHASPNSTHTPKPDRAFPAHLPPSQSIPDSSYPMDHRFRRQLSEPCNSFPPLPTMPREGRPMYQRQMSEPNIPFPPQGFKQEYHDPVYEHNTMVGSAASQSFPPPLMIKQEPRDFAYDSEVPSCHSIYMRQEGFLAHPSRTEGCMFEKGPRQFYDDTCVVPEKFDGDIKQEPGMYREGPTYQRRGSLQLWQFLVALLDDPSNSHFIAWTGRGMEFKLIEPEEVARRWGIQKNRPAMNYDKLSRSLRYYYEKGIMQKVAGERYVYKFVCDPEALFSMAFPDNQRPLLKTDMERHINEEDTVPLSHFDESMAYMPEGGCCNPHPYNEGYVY
# ETV5, sequence (P41161 whole entry): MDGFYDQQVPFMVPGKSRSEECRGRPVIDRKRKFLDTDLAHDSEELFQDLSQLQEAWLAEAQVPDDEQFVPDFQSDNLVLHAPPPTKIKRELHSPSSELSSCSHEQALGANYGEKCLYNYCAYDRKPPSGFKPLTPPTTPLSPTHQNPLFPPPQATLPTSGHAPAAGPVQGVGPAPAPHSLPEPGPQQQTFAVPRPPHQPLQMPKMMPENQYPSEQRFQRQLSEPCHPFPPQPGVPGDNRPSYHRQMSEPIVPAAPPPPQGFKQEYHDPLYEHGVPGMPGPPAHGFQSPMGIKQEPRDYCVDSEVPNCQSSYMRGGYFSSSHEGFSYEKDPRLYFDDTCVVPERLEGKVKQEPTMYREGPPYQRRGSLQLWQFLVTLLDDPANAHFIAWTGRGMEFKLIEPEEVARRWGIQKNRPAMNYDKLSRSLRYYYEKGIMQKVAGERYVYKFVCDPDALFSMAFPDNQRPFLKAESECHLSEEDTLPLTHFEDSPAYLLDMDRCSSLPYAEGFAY
sequence,measurement,setting,value
ACGTAA,binding signal,FEV,"1.07 fold enrichment (6-mer frequency, TF over GST control)"
same,binding signal,ETV5,"1.16 fold enrichment (6-mer frequency, TF over GST control)"
same,binding signal,HSF1,"1.17 fold enrichment (6-mer frequency, TF over GST control)"
same,binding signal,SPIC,"1.12 fold enrichment (6-mer frequency, TF over GST control)"
same,binding signal,ELF4,"1.14 fold enrichment (6-mer frequency, TF over GST control)"
same,binding signal,ELK4,"1.12 fold enrichment (6-mer frequency, TF over GST control)"
same,binding signal,ETV2,"1.12 fold enrichment (6-mer frequency, TF over GST control)"
same,binding signal,ELF3,"1.07 fold enrichment (6-mer frequency, TF over GST control)"
same,binding signal,CRX,"1.27 fold enrichment (6-mer frequency, TF over GST control)"
same,binding signal,ETV1,"1.12 fold enrichment (6-mer frequency, TF over GST control)"
same,binding signal,ERF,"1.12 fold enrichment (6-mer frequency, TF over GST control)"
same,binding signal,ETV3L,"1.09 fold enrichment (6-mer frequency, TF over GST control)"
same,binding signal,ETS2,"1.08 fold enrichment (6-mer frequency, TF over GST control)"
same,binding signal,SPDEF,"1.11 fold enrichment (6-mer frequency, TF over GST control)"
same,binding signal,ETV7,"1.08 fold enrichment (6-mer frequency, TF over GST control)"
same,binding signal,ELF5,"1.09 fold enrichment (6-mer frequency, TF over GST control)"
same,binding signal,ETV3,"1.17 fold enrichment (6-mer frequency, TF over GST control)"
same,binding signal,ETV6,"1.07 fold enrichment (6-mer frequency, TF over GST control)"
